# According to PMC11006913:
# Substitutions are numbered along the chain they refer to.
# How the values were obtained:
# Test in all cases: PBM; 200 nM protein, PBS
# Conditions in all cases: dsDNA, one strand shown
# [1] = molecular target: HOXA4 (Homo sapiens, UniProt Q00056 201-287, W262R)
# [2] = molecular target: HOXC10 (Homo sapiens, UniProt Q9NYD6 254-340)
# [3] = molecular target: ALX4 (Homo sapiens, UniProt Q9H161 200-286)
# [4] = molecular target: ALX4 (Homo sapiens, UniProt Q9H161 200-286, Q225E)
# Sequence of ALX4 (Homo sapiens, UniProt Q9H161 200-286, Q225E) (Q9H161 200-286 Q225E): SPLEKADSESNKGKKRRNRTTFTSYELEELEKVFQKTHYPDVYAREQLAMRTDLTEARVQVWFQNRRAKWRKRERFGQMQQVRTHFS
# [5] = molecular target: HOXA4 (Homo sapiens, UniProt Q00056 201-287, R217L)
# Sequence of HOXA4 (Homo sapiens, UniProt Q00056 201-287, R217L) (Q00056 201-287 R217L): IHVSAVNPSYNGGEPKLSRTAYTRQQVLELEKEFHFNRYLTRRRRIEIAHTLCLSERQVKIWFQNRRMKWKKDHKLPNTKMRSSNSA
# [6] = molecular target: HOXA4 (Homo sapiens, UniProt Q00056 201-287)
# Sequence of HOXA4 (Homo sapiens, UniProt Q00056 201-287) (Q00056 201-287): as the sequence (Q00056 201-287 R217L) above, with L17R counted along it
# [7] = molecular target: HOXC10 (Homo sapiens, UniProt Q9NYD6 254-340, K271E)
# Sequence of HOXC10 (Homo sapiens, UniProt Q9NYD6 254-340, K271E) (Q9NYD6 254-340 K271E): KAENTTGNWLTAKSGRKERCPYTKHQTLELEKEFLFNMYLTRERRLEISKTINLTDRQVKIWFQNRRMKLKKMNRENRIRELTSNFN
# [8] = molecular target: HOXA4 (Homo sapiens, UniProt Q00056 201-287, W262F)
# Sequence of HOXA4 (Homo sapiens, UniProt Q00056 201-287, W262F) (Q00056 201-287 W262F): as the sequence (Q00056 201-287 R217L) above, with L17R, W62F counted along it
# [9] = molecular target: T1, SIX6 (Homo sapiens, UniProt O95475 114-200, L167I)
# T1 sequence: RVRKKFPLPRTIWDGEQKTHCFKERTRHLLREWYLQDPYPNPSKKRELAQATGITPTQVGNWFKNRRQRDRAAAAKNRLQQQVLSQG
# [10] = molecular target: T2, SIX6 (Homo sapiens, UniProt O95475 114-200, L143M)
# T2 sequence: T1 sequence with L30M, I54L
# [11] = molecular target: T3, SIX6 (Homo sapiens, UniProt O95475 114-200, T139Q)
# T3 sequence: T1 sequence with T26Q, I54L
# [12] = molecular target: T4, PAX4 (Homo sapiens, UniProt O43316 9-242, R200K)
# T4 sequence: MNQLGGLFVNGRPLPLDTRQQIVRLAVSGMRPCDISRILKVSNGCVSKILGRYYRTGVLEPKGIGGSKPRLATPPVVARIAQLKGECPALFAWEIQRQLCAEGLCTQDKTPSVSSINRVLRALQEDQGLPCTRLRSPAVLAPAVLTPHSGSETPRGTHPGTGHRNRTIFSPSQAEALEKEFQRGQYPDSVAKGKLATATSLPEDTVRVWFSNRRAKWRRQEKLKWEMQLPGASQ
# [13] = molecular target: PRRX1 (Homo sapiens, UniProt P54821 80-166, F113S)
# Sequence of PRRX1 (Homo sapiens, UniProt P54821 80-166, F113S) (P54821 80-166 F113S): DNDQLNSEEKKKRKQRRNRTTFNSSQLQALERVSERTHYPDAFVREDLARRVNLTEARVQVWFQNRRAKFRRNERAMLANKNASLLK
# [14] = molecular target: T5, PAX4 (Homo sapiens, UniProt O43316 9-242)
# T5 sequence: T4 sequence with K192R
# [15] = molecular target: MSX2 (Homo sapiens, UniProt P35548 130-214, R199I)
# Sequence of MSX2 (Homo sapiens, UniProt P35548 130-214, R199I) (P35548 130-214 R199I): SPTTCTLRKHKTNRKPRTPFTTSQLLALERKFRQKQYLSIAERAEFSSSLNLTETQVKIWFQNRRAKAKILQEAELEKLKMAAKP
# [16] = molecular target: T6, PAX4 (Homo sapiens, UniProt O43316 9-242, R200Q)
# T6 sequence: T4 sequence with K192Q
# [17] = molecular target: T7, PAX4 (Homo sapiens, UniProt O43316 9-242, F177V)
# T7 sequence: T4 sequence with F169V, K192R
# [18] = molecular target: MSX2 (Homo sapiens, UniProt P35548 130-214)
# Sequence of MSX2 (Homo sapiens, UniProt P35548 130-214) (P35548 130-214): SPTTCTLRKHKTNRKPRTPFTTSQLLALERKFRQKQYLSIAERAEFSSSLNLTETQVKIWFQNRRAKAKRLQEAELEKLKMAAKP
# [19] = molecular target: T8, PAX4 (Homo sapiens, UniProt O43316 9-242, F177Y)
# T8 sequence: T4 sequence with F169Y, K192R
# [20] = molecular target: MSX2 (Homo sapiens, UniProt P35548 130-214, F161Y)
# Sequence of MSX2 (Homo sapiens, UniProt P35548 130-214, F161Y) (P35548 130-214 F161Y): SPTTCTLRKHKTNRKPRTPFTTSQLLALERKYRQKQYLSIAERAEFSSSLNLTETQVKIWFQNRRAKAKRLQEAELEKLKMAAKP
# [21] = molecular target: T9, PAX4 (Homo sapiens, UniProt O43316 9-242, R227W)
# T9 sequence: T4 sequence with K192R, R219W
# [22] = molecular target: PRRX1 (Homo sapiens, UniProt P54821 80-166)
# Sequence of PRRX1 (Homo sapiens, UniProt P54821 80-166) (P54821 80-166): as the sequence (P54821 80-166 F113S) above, with S34F counted along it
# [23] = molecular target: HOXC9 (Homo sapiens, UniProt P31274 178-260, K195R)
# Sequence of HOXC9 (Homo sapiens, UniProt P31274 178-260, K195R) (P31274 178-260 K195R): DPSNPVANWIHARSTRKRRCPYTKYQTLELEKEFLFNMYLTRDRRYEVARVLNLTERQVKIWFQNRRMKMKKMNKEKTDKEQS
# [24] = molecular target: HOXC9 (Homo sapiens, UniProt P31274 178-260)
# Sequence of HOXC9 (Homo sapiens, UniProt P31274 178-260) (P31274 178-260): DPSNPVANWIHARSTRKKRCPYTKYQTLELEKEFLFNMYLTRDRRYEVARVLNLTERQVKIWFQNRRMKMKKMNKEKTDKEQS
# [25] = molecular target: HOXC9 (Homo sapiens, UniProt P31274 178-260, R193K)
# Sequence of HOXC9 (Homo sapiens, UniProt P31274 178-260, R193K) (P31274 178-260 R193K): as the sequence (P31274 178-260) above, with R16K counted along it
# [26] = molecular target: HOXC9 (Homo sapiens, UniProt P31274 178-260, R222W)
# Sequence of HOXC9 (Homo sapiens, UniProt P31274 178-260, R222W) (P31274 178-260 R222W): as the sequence (P31274 178-260) above, with R45W counted along it
# [27] = molecular target: T10, NKX2-6 (Homo sapiens, UniProt A6NCS4 118-204, R150C)
# T10 sequence: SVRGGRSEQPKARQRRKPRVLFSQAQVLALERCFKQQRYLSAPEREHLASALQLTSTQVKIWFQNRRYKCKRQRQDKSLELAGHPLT
# [28] = molecular target: HOXD13 (Homo sapiens, UniProt P35453 263-343, T313R)
# Sequence of HOXD13 (Homo sapiens, UniProt P35453 263-343, T313R) (P35453 263-343 T313R): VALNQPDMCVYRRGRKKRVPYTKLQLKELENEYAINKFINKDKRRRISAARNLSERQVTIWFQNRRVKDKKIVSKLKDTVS
# [29] = molecular target: HOXD13 (Homo sapiens, UniProt P35453 263-343)
# Sequence of HOXD13 (Homo sapiens, UniProt P35453 263-343) (P35453 263-343): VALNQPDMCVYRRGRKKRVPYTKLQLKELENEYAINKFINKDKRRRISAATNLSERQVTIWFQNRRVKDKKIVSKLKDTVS
# [30] = molecular target: HOXD13 (Homo sapiens, UniProt P35453 263-343, T313A)
# Sequence of HOXD13 (Homo sapiens, UniProt P35453 263-343, T313A) (P35453 263-343 T313A): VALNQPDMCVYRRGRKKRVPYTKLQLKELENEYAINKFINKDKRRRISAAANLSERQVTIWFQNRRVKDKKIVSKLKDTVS
# [31] = molecular target: ALX3 (Homo sapiens, UniProt O95076 139-225, N203Q)
# Sequence of ALX3 (Homo sapiens, UniProt O95076 139-225, N203Q) (O95076 139-225 N203Q): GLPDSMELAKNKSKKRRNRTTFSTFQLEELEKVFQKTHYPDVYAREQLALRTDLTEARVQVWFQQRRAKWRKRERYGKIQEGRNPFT
# [32] = molecular target: ALX3 (Homo sapiens, UniProt O95076 139-225)
# Sequence of ALX3 (Homo sapiens, UniProt O95076 139-225) (O95076 139-225): as the sequence (O95076 139-225 N203Q) above, with Q65N counted along it
# [33] = molecular target: ALX3 (Homo sapiens, UniProt O95076 139-225, L168Q)
# Sequence of ALX3 (Homo sapiens, UniProt O95076 139-225, L168Q) (O95076 139-225 L168Q): as the sequence (O95076 139-225 N203Q) above, with L30Q, Q65N counted along it
# [34] = molecular target: ALX3 (Homo sapiens, UniProt O95076 139-225, L168V)
# Sequence of ALX3 (Homo sapiens, UniProt O95076 139-225, L168V) (O95076 139-225 L168V): as the sequence (O95076 139-225 N203Q) above, with L30V, Q65N counted along it
# [35] = molecular target: ALX3 (Homo sapiens, UniProt O95076 139-225, N203S)
# Sequence of ALX3 (Homo sapiens, UniProt O95076 139-225, N203S) (O95076 139-225 N203S): as the sequence (O95076 139-225 N203Q) above, with Q65S counted along it
# Sequence of HOXA4 (Homo sapiens, UniProt Q00056 201-287, W262R) (Q00056 201-287 W262R): as the sequence (Q00056 201-287 R217L) above, with L17R, W62R counted along it
# Sequence of HOXC10 (Homo sapiens, UniProt Q9NYD6 254-340) (Q9NYD6 254-340): as the sequence (Q9NYD6 254-340 K271E) above, with E18K counted along it
# Sequence of ALX4 (Homo sapiens, UniProt Q9H161 200-286) (Q9H161 200-286): as the sequence (Q9H161 200-286 Q225E) above, with E26Q counted along it
sequence,measurement,setting,value
CCCGAAGG,binding signal,[1],"9.83 upbm affinity estimate (log intensity, higher = more binding, comparable within an allelic series)"
same,binding signal,[2],"9.96 upbm affinity estimate (log intensity, higher = more binding, comparable within an allelic series)"
same,binding signal,[3],"7.8 upbm affinity estimate (log intensity, higher = more binding, comparable within an allelic series)"
same,binding signal,[4],"8.2 upbm affinity estimate (log intensity, higher = more binding, comparable within an allelic series)"
same,binding signal,[5],"9.81 upbm affinity estimate (log intensity, higher = more binding, comparable within an allelic series)"
same,binding signal,[6],"9.76 upbm affinity estimate (log intensity, higher = more binding, comparable within an allelic series)"
same,binding signal,[7],"9.97 upbm affinity estimate (log intensity, higher = more binding, comparable within an allelic series)"
same,binding signal,[8],"9.93 upbm affinity estimate (log intensity, higher = more binding, comparable within an allelic series)"
GGATCACA,binding signal,[9],"11.1 upbm affinity estimate (log intensity, higher = more binding, comparable within an allelic series)"
same,binding signal,[10],"10.9 upbm affinity estimate (log intensity, higher = more binding, comparable within an allelic series)"
same,binding signal,[11],"11.2 upbm affinity estimate (log intensity, higher = more binding, comparable within an allelic series)"
TAATTTGA,binding signal,[1],"10.4 upbm affinity estimate (log intensity, higher = more binding, comparable within an allelic series)"
same,binding signal,[12],"11.7 upbm affinity estimate (log intensity, higher = more binding, comparable within an allelic series)"
same,binding signal,[13],"10.7 upbm affinity estimate (log intensity, higher = more binding, comparable within an allelic series)"
same,binding signal,[14],"12.2 upbm affinity estimate (log intensity, higher = more binding, comparable within an allelic series)"
same,binding signal,[5],"11.4 upbm affinity estimate (log intensity, higher = more binding, comparable within an allelic series)"
same,binding signal,[15],"12.2 upbm affinity estimate (log intensity, higher = more binding, comparable within an allelic series)"
same,binding signal,[16],"11.9 upbm affinity estimate (log intensity, higher = more binding, comparable within an allelic series)"
same,binding signal,[17],"10.5 upbm affinity estimate (log intensity, higher = more binding, comparable within an allelic series)"
same,binding signal,[6],"12.8 upbm affinity estimate (log intensity, higher = more binding, comparable within an allelic series)"
same,binding signal,[18],"13.4 upbm affinity estimate (log intensity, higher = more binding, comparable within an allelic series)"
same,binding signal,[19],"10.9 upbm affinity estimate (log intensity, higher = more binding, comparable within an allelic series)"
same,binding signal,[20],"13 upbm affinity estimate (log intensity, higher = more binding, comparable within an allelic series)"
same,binding signal,[21],"10.9 upbm affinity estimate (log intensity, higher = more binding, comparable within an allelic series)"
same,binding signal,[8],"10.8 upbm affinity estimate (log intensity, higher = more binding, comparable within an allelic series)"
same,binding signal,[22],"13.2 upbm affinity estimate (log intensity, higher = more binding, comparable within an allelic series)"
AGCCCGAG,binding signal,[1],"9.9 upbm affinity estimate (log intensity, higher = more binding, comparable within an allelic series)"
same,binding signal,[23],"9.64 upbm affinity estimate (log intensity, higher = more binding, comparable within an allelic series)"
same,binding signal,[5],"9.88 upbm affinity estimate (log intensity, higher = more binding, comparable within an allelic series)"
same,binding signal,[24],"9.62 upbm affinity estimate (log intensity, higher = more binding, comparable within an allelic series)"
same,binding signal,[25],"9.59 upbm affinity estimate (log intensity, higher = more binding, comparable within an allelic series)"
same,binding signal,[6],"9.65 upbm affinity estimate (log intensity, higher = more binding, comparable within an allelic series)"
same,binding signal,[26],"9.78 upbm affinity estimate (log intensity, higher = more binding, comparable within an allelic series)"
same,binding signal,[8],"9.85 upbm affinity estimate (log intensity, higher = more binding, comparable within an allelic series)"
CCCGAGGG,binding signal,[1],"9.81 upbm affinity estimate (log intensity, higher = more binding, comparable within an allelic series)"
same,binding signal,[23],"9.47 upbm affinity estimate (log intensity, higher = more binding, comparable within an allelic series)"
same,binding signal,[5],"9.62 upbm affinity estimate (log intensity, higher = more binding, comparable within an allelic series)"
same,binding signal,[24],"9.55 upbm affinity estimate (log intensity, higher = more binding, comparable within an allelic series)"
same,binding signal,[25],"9.54 upbm affinity estimate (log intensity, higher = more binding, comparable within an allelic series)"
same,binding signal,[6],"9.66 upbm affinity estimate (log intensity, higher = more binding, comparable within an allelic series)"
same,binding signal,[26],"9.61 upbm affinity estimate (log intensity, higher = more binding, comparable within an allelic series)"
same,binding signal,[8],"9.77 upbm affinity estimate (log intensity, higher = more binding, comparable within an allelic series)"
CCCCAGGC,binding signal,[1],"9.71 upbm affinity estimate (log intensity, higher = more binding, comparable within an allelic series)"
same,binding signal,[13],"9.11 upbm affinity estimate (log intensity, higher = more binding, comparable within an allelic series)"
same,binding signal,[5],"9.7 upbm affinity estimate (log intensity, higher = more binding, comparable within an allelic series)"
same,binding signal,[27],"9.25 upbm affinity estimate (log intensity, higher = more binding, comparable within an allelic series)"
same,binding signal,[28],"9.43 upbm affinity estimate (log intensity, higher = more binding, comparable within an allelic series)"
same,binding signal,[29],"9.37 upbm affinity estimate (log intensity, higher = more binding, comparable within an allelic series)"
same,binding signal,[6],"9.62 upbm affinity estimate (log intensity, higher = more binding, comparable within an allelic series)"
same,binding signal,[30],"9.53 upbm affinity estimate (log intensity, higher = more binding, comparable within an allelic series)"
same,binding signal,[8],"9.76 upbm affinity estimate (log intensity, higher = more binding, comparable within an allelic series)"
same,binding signal,[22],"9.25 upbm affinity estimate (log intensity, higher = more binding, comparable within an allelic series)"
AGCCACGG,binding signal,[1],"9.87 upbm affinity estimate (log intensity, higher = more binding, comparable within an allelic series)"
same,binding signal,[23],"9.64 upbm affinity estimate (log intensity, higher = more binding, comparable within an allelic series)"
same,binding signal,[5],"9.72 upbm affinity estimate (log intensity, higher = more binding, comparable within an allelic series)"
same,binding signal,[24],"9.71 upbm affinity estimate (log intensity, higher = more binding, comparable within an allelic series)"
same,binding signal,[31],"7.72 upbm affinity estimate (log intensity, higher = more binding, comparable within an allelic series)"
same,binding signal,[25],"9.61 upbm affinity estimate (log intensity, higher = more binding, comparable within an allelic series)"
same,binding signal,[6],"9.87 upbm affinity estimate (log intensity, higher = more binding, comparable within an allelic series)"
same,binding signal,[32],"7.83 upbm affinity estimate (log intensity, higher = more binding, comparable within an allelic series)"
same,binding signal,[33],"7.8 upbm affinity estimate (log intensity, higher = more binding, comparable within an allelic series)"
same,binding signal,[26],"9.71 upbm affinity estimate (log intensity, higher = more binding, comparable within an allelic series)"
same,binding signal,[34],"7.72 upbm affinity estimate (log intensity, higher = more binding, comparable within an allelic series)"
same,binding signal,[8],"9.91 upbm affinity estimate (log intensity, higher = more binding, comparable within an allelic series)"
same,binding signal,[35],"7.74 upbm affinity estimate (log intensity, higher = more binding, comparable within an allelic series)"
